# Values of other authors as cited in PubChem BioAssay AID977608.
# In all, about 4,300 compounds went through this assay and about 4,300 (100%) were called active. Cut-off not given; nearly all actives show IC50 up to about 1400 µM. So high a share suggests a set chosen from earlier hits. Some of the results follow. Where a SMILES comes first, the peptide text is derived from it. Square brackets hold non-standard residues; d marks the D form. Peptide text beside a SMILES is read from it. [ ]: non-standard residue; d: D form. Orn(CH(NH2)2) = NC(N)NCCC[C@H](N)C(=O)O
# Test: literature IC50 values for PDB complexes, PDB-derived complexes (AID 977608)
# Conditions: PDB protein-ligand complexes
structure (smiles),measurement,setting,value
CC[C@H](C)[C@H](NC(=O)[C@H](C)NC(=O)[C@H](CC(N)=O)NC(=O)[C@@H]1CCCN1C(=O)[C@@H](N)CC(C)C)C(=O)NCC(=O)N[C@@H](CCCNC(N)N)C(=O)O (H-LPNAIG[Orn(CH(NH2)2)]-OH),IC50,"protein: Low-density lipoprotein receptor-related protein 6, PDB entry 3sov",61000 nM (active)
CC[C@H](C)[C@H](NC(=O)[C@@H](NC(=O)[C@@H](NC(=O)[C@H](CCCNC(N)N)NC(=O)[C@H](CCCCN)NC(=O)[C@H](CO)NC(=O)[C@H](CCCNC(N)N)NC(=O)CNC(=O)[C@@H](NC(=O)[C@H](CCC(N)=O)NC(=O)CNC(=O)[C@H](CC(C)C)NC(=O)[C@H](CCCCN)NC(=O)[C@@H]1CCCN1C(=O)[C@@H]1CCCN1C(=O)[C@H](CCCNC(N)N)NC(=O)[C@@H](N)CCCCN)[C@@H](C)CC)C(C)C)C(C)C)C(=O)O (H-K[Orn(CH(NH2)2)]PPKLGQIG[Orn(CH(NH2)2)]SK[Orn(CH(NH2)2)]VVI-OH),IC50,"protein: Calcium/calmodulin dependent protein kinase II, PDB entry 3kl8",120 nM (active)
C#CC[C@H](NC(=O)[C@@H](NC(=O)[C@H](CC(C)C)NC(=O)[C@@H](NC(=O)CNC(=O)[C@@H](NC(=O)CNC(=O)[C@H](C)NC(=O)[C@@H](CCC)NC(=O)[C@](C)(N)c1ccccc1)[C@@H](C)CC)[C@@H](C)CC)[C@@H](C)O)C(=O)O,IC50,"protein: HLA class I histocompatibility antigen, A-2 alpha chain HLA-A 0201, PDB entry 4wj5",510 nM (active)
NCCCC[C@H](N)C(=O)N[C@@H](CCCNC(N)N)C(=O)N1CCC[C@H]1C(=O)N1CCC[C@H]1C(=O)N1CCC[C@H]1C(=O)N1CCC[C@H]1C(=O)N1CCC[C@H]1C(=O)N1CCC[C@H]1C(=O)NCC(=O)O (H-K[Orn(CH(NH2)2)]PPPPPPG-OH),IC50,"protein: cortactin isoform a, PDB entry 2d1x",7900 nM (active)
CC[C@H](C)[C@H](NC(=O)[C@H](CO[P+](O)(O)O)NC(=O)[C@H](C)NC(=O)[C@H](CCC(N)=O)NC(=O)[C@@H](N)CCCNC(N)N)C(=O)N[C@@H](CCC(=O)O)C(=O)N[C@@H](CC(C)C)C(=O)N1CCC[C@H]1C(=O)N[C@@H](CO)C(=O)N[C@@H](CCSC)C(=O)O,IC50,"protein: HLA class I histocompatibility antigen, PDB entry 3bh8",11.2 nM (active)
CC[C@H](C)[C@H](NC(=O)[C@H](CCCNC(N)N)NC(=O)CNC(=O)[C@@H](NC(=O)[C@@H](NC(=O)[C@@H](NC(=O)[C@@H](NC(=O)[C@H](CO)NC(=O)CNC(=O)CN)C(C)C)C(C)C)[C@@H](C)CC)C(C)C)C(=O)N[C@H](C(=O)N[C@@H](CC(C)C)C(=O)N[C@@H](CO)C(=O)O)[C@@H](C)CC (HELM PEPTIDE1{G.G.S.V.V.I.V.G.[NC(N)NCCC[C@H](N[*:1])C(=O)[*:2]].I.I.L.S}$$$$V2.0),IC50,"protein: Genome polyprotein (D1194V mutation), PDB entry 4i32",58 nM (active)
same,IC50,"protein: Genome polyprotein (R1181K mutation), PDB entry 4i33",4.7 nM (active)
same,IC50,"protein: Genome polyprotein, PDB entry 4i31",0.48 nM (active)
CCCNc1nc(N)c(C(=O)c2ccc(Cl)s2)s1,IC50,"protein: Cyclin-dependent kinase 2, PDB entry 3s00",12000 nM (active)
Nc1nc(NC2C=C2)cc(-c2cccc(Cl)c2Cl)n1,IC50,"protein: 7,8-dihydro-8-oxoguanine triphosphatase, human MTH1 protein, PDB entry 4n1u",5 nM (active)
CNc1cc(-c2cccc(Cl)c2Cl)nc(N)n1,IC50,"protein: 7,8-dihydro-8-oxoguanine triphosphatase, human MTH1 protein, PDB entry 4n1t",0.8 nM (active)
O=C(NO)c1ncc(-c2ccccc2Cl)o1,IC50,"protein: METHIONINE AMINOPEPTIDASE, PDB entry 4a6w",1900 nM (active)
Cc1ccc(OC[C@@H](O)CNC2Cc3ccccc3C2)cc1C,IC50,"protein: Endochitinase CTS1, PDB entry 4txe",2400 nM (active)
C1=CC1c1[nH]nc2nccc(-c3ccco3)c12,IC50,"protein: CHECKPOINT KINASE 2, PDB entry 4bdj",7200 nM (active)
O=C(NCc1ccc(S(=O)(=O)C2CCN(C3CCOCC3)CC2)cc1)n1cc2ccncc2c1,IC50,"protein: Nicotinamide phosphoribosyltransferase, PDB entry 4kfp",10 nM (active)
C[C@H](C(=O)O)c1ccc2c(c1)[nH]c1ccc(Cl)cc12,IC50,"protein: Fatty-acid amide hydrolase 1, PDB entry 4do3",79000 nM (active)
Nc1nc(Nc2ccc(S(N)(=O)=O)cc2)sc1C(=O)Nc1c(F)cccc1F,IC50,"protein: Cyclin-dependent kinase 2, PDB entry 3r9h",100000 nM (active)
Nc1nc(Nc2ccc(S(N)(=O)=O)cc2)sc1C(=O)Nc1cccc(F)c1,IC50,"protein: Cyclin-dependent kinase 2, PDB entry 3r9d",71000 nM (active)
Nc1nc(Nc2ccc(S(N)(=O)=O)cc2)sc1C(=O)Nc1cc(F)cc(F)c1,IC50,"protein: Cyclin-dependent kinase 2, PDB entry 3r9o",100000 nM (active)
Oc1ccc(Nc2nc(-c3ccc(Cl)cc3)cs2)cc1,IC50,"protein: Sphingosine kinase 1, PDB entry 3vzd",500 nM (active)
Cc1nc2ccc(Br)cc2c(-c2ccc(Cl)cc2)c1[C@H](OC(C)(C)C)C(=O)O,IC50,"protein: Gag-Pol polyprotein (A128T mutation), PDB entry 4gvm",780 nM (active)
same,IC50,"protein: Gag-Pol polyprotein, PDB entry 4gw6",630 nM (active)
NC(N)c1ccc(CNC(=O)[C@@H]2CCN2C(=O)[C@H](NCC(=O)O)C2CCCCC2)cc1,IC50,"protein: bovine trypsin, PDB entry 1k1p",11.9 nM (active)
CNC(=O)[C@H](Cc1cnc[nH]1)NC(=O)CN(CCCc1ccccc1)CC(=O)O,IC50,"protein: human insulin degrading enzyme (ide), PDB entry 4gs8",100 nM (active)
O=c1ccn([C@@H]2O[C@H](CO[P+](O)(O)O[P+](O)(O)O)[C@@H](O)[C@H]2O)c(=O)[nH]1,IC50,"protein: human O-GlcNAc transferase and a thioglycopeptide, PDB entry 4gz3",1800 nM (active)
O=c1ccn([C@H]2C[C@H](O)[C@@H](CO[P+](O)(O)N[P+](O)(O)O[P+](O)(O)O)O2)c(=O)[nH]1,IC50,"protein: Human dUTPase, PDB entry 3ehw",15200 nM (active)
COc1cc(Nc2ncc(F)c(Nc3ccc4c(n3)N(CO[P+](O)(O)O)C(=O)C(C)(C)O4)n2)cc(OC)c1OC,IC50,"protein: Bromodomain-containing protein 4 BRD4-1, PDB entry 4o75",21000 nM (active)
COc1nc2c(Nc3ccccc3C(C)(C)C)c(C(=O)O)cnc2cc1-c1c(C)noc1C,IC50,"protein: BROMODOMAIN-CONTAINING PROTEIN 4, PDB entry 4bw3",500 nM (active)
Cc1noc(C)c1-c1ccc2c(Nc3ccccc3C(C)(C)C)c(C(=O)O)cnc2n1,IC50,"protein: BROMODOMAIN-CONTAINING PROTEIN 4, PDB entry 4bw2",6310 nM (active)
Cc1noc(C)c1-c1ccc2c(Nc3ccccc3C(C)(C)C)c(C(=O)O)cnc2c1,IC50,"protein: BROMODOMAIN-CONTAINING PROTEIN 4, PDB entry 4bw1",1260 nM (active)
CCc1cc(-c2nc(O)c(C(N)=O)c(=O)[nH]2)nc([C@H]2CCCC[C@@H]2C(=O)NCc2ccc(Cl)c(Cl)c2)n1,IC50,"protein: Phosphopantetheine adenylyltransferase, PDB entry 4nau",0.87 nM (active)
CCc1cc(Sc2ncc(C(=O)O)[nH]2)nc([C@H]2CCCC[C@@H]2C(=O)NCc2ccc(Cl)c(Cl)c2)n1,IC50,"protein: Phosphopantetheine adenylyltransferase, PDB entry 4nah",490 nM (active)
COc1cc(OC)nc(C2CCCCC2C(=O)NCc2ccc(Cl)c(Cl)c2)n1 (stereo not drawn),IC50,"protein: Phosphopantetheine adenylyltransferase, PDB entry 4nat",330 nM (active)
N[C@@H](C(=O)O)[C@H](O)[C@@]1(C(=O)O)CC[C@H](C[C@H](NC(=O)c2cc(Cl)c(O)c(Cl)c2)C(=O)O)N1,IC50,"protein: Glutamate receptor 2, PDB entry 4gxs",100000 nM (active)
OS(O)(O)c1cc(N=C=S)ccc1/C=C/c1ccc(N=C=S)cc1S(O)(O)O,IC50,"protein: human soluble Adenylyl Cyclase TYPE 10, PDB entry 4clz",43000 nM (active)
O=C(NCCCNCc1cc(Cl)cc(Cl)c1)Nc1ccccc1O,IC50,"protein: Trypanosoma brucei methionyl-tRNA synthetase, PDB entry 4mw0",39 nM (active)
CC[C@H](C)[C@H](NC(=O)[C@H](CC(N)=O)NC(=O)[C@H](Cc1ccccc1)NC(=O)[C@H](Cc1c[nH]c2ccccc12)NC(=O)[C@H](CC(N)=O)NC(C)=O)C(=O)N[C@H](C(=O)N[C@@H](CC(N)=O)C(=O)N[C@]1(C)CCCCCC[C@@](C)(C(=O)N[C@H](C(=O)N[C@@H](CCCCN)C(=O)N[C@@H](CCCCN)C(=O)N[C@@H](CCCCN)C(=O)N[C@@H](CCCCN)C(=O)O)[C@@H](C)CC)NC(=O)[C@H](Cc2c[nH]c3ccccc23)NC(=O)[C@H](CC(C)C)NC1=O)[C@@H](C)O,IC50,"protein: HIV-1 neutralizing antibody 4E10 Fab, PDB entry 4nhc",46 nM (active)
CC[C@H](C)[C@H](NC(=O)[C@H](CC(N)=O)NC(=O)[C@H](Cc1ccccc1)NC(=O)[C@H](Cc1c[nH]c2ccccc12)NC(=O)[C@H](CC(N)=O)NC(C)=O)C(=O)N[C@H](C(=O)N[C@@H](CC(N)=O)C(=O)N[C@]1(C)CCCCCC[C@@](C)(C(=O)N[C@H](C(=O)N[C@@H](CCNC(=O)CNC(=O)[C@@H](N)CO[P+](O)(O)O)C(=O)N[C@@H](CCCCN)C(=O)N[C@@H](CCCCN)C(=O)N[C@@H](CCCCN)C(=O)O)[C@@H](C)CC)NC(=O)[C@H](Cc2c[nH]c3ccccc23)NC(=O)[C@H](CC(C)C)NC1=O)[C@@H](C)O,IC50,"protein: HIV-1 neutralizing antibody 4E10 Fab, PDB entry 4ngh",30 nM (active)
